The source of these data is the supplement of paper PMC6555819.

One experiment relates to RARb:RXRa (NR concentration 270 nM, RXRa partner concentration 90 nM). As to the kind of experiment: PBM binding z-score (relative to random genomic background probes); higher = stronger binding; sequences stand for … in GC…GCGATTGACAGCGTAGAATGAAGG
Summed up:
(§1)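 Ligand-free nuclear receptor dimers were bound for 1 h to custom Agilent 4×180K protein-binding microarrays. Detection used antibodies against each partner (one per run). Binding z-scores rest on regression-normalized fluorescence, with random background probes as the reference.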
CGAACGAGGTCATTGACAGGACAGTGAATAGTAA: the PBM binding z-score was 4.82.

As for TCTAGTTGGTCACGGAGGGCACACACGACGGGTA, the PBM binding z-score was found to be 2.35.

With AGAATGAGGTCATTAAGATCAGGGAATTGCGGTC, the PBM binding z-score is 4.79.

As to CGCACTAGGTCATCCAGGACAGTGAATACATTGA, the PBM binding z-score stood at 3.88.

In turn, TAGCCTAGGTCATGCGGCCCAGTATAGTGTCGGC had a PBM binding z-score of 3.72.

Consider GATACAGGGTCAGCTACAGGCCAGAGTATGGAAA, for which the PBM binding z-score amounted to 4.02.

With ATCGAAAGGTCGACGCGGTGAGTATACACCGTTT, the PBM binding z-score amounted to 3.72.

Take CCTGCTAGGTCATGGTCAGCGAATCTACAGTATG: the PBM binding z-score turned out to be 4.09.

In turn, GCTGCTAGGTCAACTGATGGTCACCTAAAGCTCG registered a PBM binding z-score of 4.24.

CCGACTGGGGCAAGGTCACCATAACGCACAGCCA gave a PBM binding z-score of 4.25.

The sequence TCTCGGAGGACACCAAAGGTCAGAGCTCGACATC displayed a PBM binding z-score of 4.21.

The sequence AGTCAAAGTGCATCTAGGTAACGTAAGATATGCT gave a PBM binding z-score of 1.53.

The sequence CCTACTGGGCCAAAAAGTTCATTGATGCCGATAA showed a PBM binding z-score of 2.24.

ATTTGTAGGTTACATCCGGGTCATTCAGGCTATG gave a PBM binding z-score of 2.77.

As for CGAACTAGGTCACCCAGGACAGTGAATACATTGA, the PBM binding z-score was determined as 4.25.

As for CGTCCGAGGTCATAGGAGGTCAGTGAAGACAGAT, the PBM binding z-score was 5.36.

Regarding CCTAGTTGTTCAGGAGGTCACACACCGGATATGA, the PBM binding z-score was found to be 3.62.

In the case of CGAACTACGTCATCCAGGACAGTGAATACATTGA, the PBM binding z-score was -0.0115.

Regarding AATAAAGGGTCATCGTAGGCCAGAGTACGCACAG, the PBM binding z-score came to 5.11.

On to CGTCAAAGTCCAAGGTAACGTAACAGAAAGCAGC, for which the PBM binding z-score was 1.52.

With TAGCCTAGGTCATACAGGGGCCAGTATAGAAAGC, the PBM binding z-score came to 3.91.

Consider CGAACAAGGTCATTGACAGGACAGTGAATAGTAA, for which the PBM binding z-score came to 5.

Sequence ATATGTAGGTTAGCTGGGGTCATTCACACTAGGC gave a PBM binding z-score of 2.85.

The sequence CGTCCAAGGACAATGCTAGGTCAGTGAAAGCATT registered a PBM binding z-score of 2.03.

CGAACGAGGTCATGAGTTGATAGCAAATGCCGAT came in with a PBM binding z-score of 5.23.

The sequence AGAATGAGGTCAAGATCAGGGAAACAGAATACAT showed a PBM binding z-score of 5.21.

CGTCCAAGGTTAAGGTCAGTGAAAGAGACTCGAA returned a PBM binding z-score of 4.16.

CATACAGGGTCGGCTAGGCCAGAGTAGGGACGGC gave a PBM binding z-score of 1.13.

CCTACTGGGCCAAAGAGGTCATTGATGCCGATAA had a PBM binding z-score of 3.07.

On to ATATGTAGGTTAGGGTCAGTCAGAAAGTAGGGAA, for which the PBM binding z-score is 3.22.

In turn, AGTCAAAGTTTATCTAGGTAACGTAAGATATGCT showed a PBM binding z-score of 1.93.

TAGCCTAGGTCATGCGGGACAGTATAGTGTCGGC gave a PBM binding z-score of 3.72.

As for ACTTAAGGGTCAACGAGGTTATAGCACGCGTATA, the PBM binding z-score amounted to 5.29.

Sequence TAGCCTAGTTCATTCAGGGGCCAGTATAGAAAGC came in with a PBM binding z-score of 1.72.

In turn, CGAACAAGGTCATCCAGGACAGTGAATACATTGA registered a PBM binding z-score of 5.19.

As to CGTCCGAGGTCAAGGTCAGTGAAAGAGACTCGAA, the PBM binding z-score is 5.71.

In turn, TAGCCGAGGTCATTCAGGGGCCAGTATAGAAAGC yielded a PBM binding z-score of 5.27.

Turning to CCTACTCGGCCAAAAAGGTCATTGATGCCGATAA, the PBM binding z-score was 4.07.

CCTTACGGGTCCCTCCAGGTTATAGCATCGGAGT showed a PBM binding z-score of 0.0941.

In turn, AACGAAAGGTCGAAGGTGAGTATACCCACCCGAA showed a PBM binding z-score of 3.79.

The next experiment has as its system RARb homodimer (NR concentration 270 nM). The description is as above. The method, boiled down:
as §1
In turn, CGAACGAGGTCATTGACAGGACAGTGAATAGTAA registered a PBM binding z-score of 3.73.

Sequence TCTAGTTGGTCACGGAGGGCACACACGACGGGTA had a PBM binding z-score of 2.28.

Take AGAATGAGGTCATTAAGATCAGGGAATTGCGGTC: the PBM binding z-score was determined as 3.96.

The sequence CGCACTAGGTCATCCAGGACAGTGAATACATTGA yielded a PBM binding z-score of 3.11.

In turn, TAGCCTAGGTCATGCGGCCCAGTATAGTGTCGGC registered a PBM binding z-score of 2.78.

GATACAGGGTCAGCTACAGGCCAGAGTATGGAAA had a PBM binding z-score of 2.99.

The sequence ATCGAAAGGTCGACGCGGTGAGTATACACCGTTT registered a PBM binding z-score of 2.45.

In turn, CCTGCTAGGTCATGGTCAGCGAATCTACAGTATG yielded a PBM binding z-score of 3.29.

The sequence GCTGCTAGGTCAACTGATGGTCACCTAAAGCTCG yielded a PBM binding z-score of 3.93.

On to CCGACTGGGGCAAGGTCACCATAACGCACAGCCA, for which the PBM binding z-score worked out at 4.23.

With TCTCGGAGGACACCAAAGGTCAGAGCTCGACATC, the PBM binding z-score was found to be 4.64.

AGTCAAAGTGCATCTAGGTAACGTAAGATATGCT displayed a PBM binding z-score of 0.456.

The sequence CCTACTGGGCCAAAAAGTTCATTGATGCCGATAA yielded a PBM binding z-score of 2.64.

In turn, ATTTGTAGGTTACATCCGGGTCATTCAGGCTATG yielded a PBM binding z-score of 3.43.

Regarding CGAACTAGGTCACCCAGGACAGTGAATACATTGA, the PBM binding z-score was 3.34.

Sequence CGTCCGAGGTCATAGGAGGTCAGTGAAGACAGAT showed a PBM binding z-score of 5.04.

Sequence CCTAGTTGTTCAGGAGGTCACACACCGGATATGA showed a PBM binding z-score of 4.15.

CGAACTACGTCATCCAGGACAGTGAATACATTGA returned a PBM binding z-score of -0.0588.

AATAAAGGGTCATCGTAGGCCAGAGTACGCACAG came in with a PBM binding z-score of 4.11.

CGTCAAAGTCCAAGGTAACGTAACAGAAAGCAGC showed a PBM binding z-score of 0.655.

TAGCCTAGGTCATACAGGGGCCAGTATAGAAAGC: the PBM binding z-score came out at 3.38.

CGAACAAGGTCATTGACAGGACAGTGAATAGTAA showed a PBM binding z-score of 3.92.

In the case of ATATGTAGGTTAGCTGGGGTCATTCACACTAGGC, the PBM binding z-score turned out to be 3.87.

CGTCCAAGGACAATGCTAGGTCAGTGAAAGCATT displayed a PBM binding z-score of 2.48.

Sequence CGAACGAGGTCATGAGTTGATAGCAAATGCCGAT returned a PBM binding z-score of 3.94.

AGAATGAGGTCAAGATCAGGGAAACAGAATACAT showed a PBM binding z-score of 3.8.

CGTCCAAGGTTAAGGTCAGTGAAAGAGACTCGAA yielded a PBM binding z-score of 3.58.

In the case of CATACAGGGTCGGCTAGGCCAGAGTAGGGACGGC, the PBM binding z-score turned out to be 0.799.

In turn, CCTACTGGGCCAAAGAGGTCATTGATGCCGATAA returned a PBM binding z-score of 3.65.

In turn, ATATGTAGGTTAGGGTCAGTCAGAAAGTAGGGAA displayed a PBM binding z-score of 3.34.

Sequence AGTCAAAGTTTATCTAGGTAACGTAAGATATGCT displayed a PBM binding z-score of 0.612.

Turning to TAGCCTAGGTCATGCGGGACAGTATAGTGTCGGC, the PBM binding z-score was found to be 2.99.

Turning to ACTTAAGGGTCAACGAGGTTATAGCACGCGTATA, the PBM binding z-score came out at 4.31.

Take TAGCCTAGTTCATTCAGGGGCCAGTATAGAAAGC: the PBM binding z-score worked out at 1.64.

For the sequence CGAACAAGGTCATCCAGGACAGTGAATACATTGA, the PBM binding z-score turned out to be 4.

CGTCCGAGGTCAAGGTCAGTGAAAGAGACTCGAA registered a PBM binding z-score of 5.16.

Regarding TAGCCGAGGTCATTCAGGGGCCAGTATAGAAAGC, the PBM binding z-score amounted to 4.49.

On to CCTACTCGGCCAAAAAGGTCATTGATGCCGATAA, for which the PBM binding z-score was 4.59.

The sequence CCTTACGGGTCCCTCCAGGTTATAGCATCGGAGT yielded a PBM binding z-score of 0.0845.

Consider AACGAAAGGTCGAAGGTGAGTATACCCACCCGAA, for which the PBM binding z-score is 2.48.
